A number with no mark means an inactive call. Inconclusive results are not listed. A call without a number means that no potency is given here. Calls of active or inactive are those of the source. Unless noted, the call rests on the fitted dose curve; in most records, active means well fitted curve in the direction sought with a large enough effect in the repeat runs; inconclusive means weak or mixed curves; inactive means no such curve, though single readings can be large; an effect the other way counts as inactive or inconclusive.
Columns and labels:
[1] = qHTS assay to identify small molecule agonists of the estrogen receptor beta (ER-beta) signaling pathway - cell viability counter screen (AID 1259380); further: nearly all actives have a fitted effect of over 30% in size; further: potency means the concentration at half of the fitted maximal effect
In short: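 Cytotoxicity is measured in parallel with the reporter screen: after 16 hr compound exposure at 37C and a 2 hr LiveBLAzer step, CellTiter-Glo is added to the same ER-beta-UAS-bla HEK293T wells and luminescence read after 30 min.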

[2] = target: Androgen receptor (Homo sapiens) (UniProt P10275); experiment: qHTS assay to identify small molecule agonists of the androgen receptor (AR) signaling pathway in the presence of an antagonist (AID 1259381; calls by dose curve; further: nearly all actives have a fitted effect of over 15% in size)
Androgen receptor (Homo sapiens), sequence (P10275 whole entry, looked up): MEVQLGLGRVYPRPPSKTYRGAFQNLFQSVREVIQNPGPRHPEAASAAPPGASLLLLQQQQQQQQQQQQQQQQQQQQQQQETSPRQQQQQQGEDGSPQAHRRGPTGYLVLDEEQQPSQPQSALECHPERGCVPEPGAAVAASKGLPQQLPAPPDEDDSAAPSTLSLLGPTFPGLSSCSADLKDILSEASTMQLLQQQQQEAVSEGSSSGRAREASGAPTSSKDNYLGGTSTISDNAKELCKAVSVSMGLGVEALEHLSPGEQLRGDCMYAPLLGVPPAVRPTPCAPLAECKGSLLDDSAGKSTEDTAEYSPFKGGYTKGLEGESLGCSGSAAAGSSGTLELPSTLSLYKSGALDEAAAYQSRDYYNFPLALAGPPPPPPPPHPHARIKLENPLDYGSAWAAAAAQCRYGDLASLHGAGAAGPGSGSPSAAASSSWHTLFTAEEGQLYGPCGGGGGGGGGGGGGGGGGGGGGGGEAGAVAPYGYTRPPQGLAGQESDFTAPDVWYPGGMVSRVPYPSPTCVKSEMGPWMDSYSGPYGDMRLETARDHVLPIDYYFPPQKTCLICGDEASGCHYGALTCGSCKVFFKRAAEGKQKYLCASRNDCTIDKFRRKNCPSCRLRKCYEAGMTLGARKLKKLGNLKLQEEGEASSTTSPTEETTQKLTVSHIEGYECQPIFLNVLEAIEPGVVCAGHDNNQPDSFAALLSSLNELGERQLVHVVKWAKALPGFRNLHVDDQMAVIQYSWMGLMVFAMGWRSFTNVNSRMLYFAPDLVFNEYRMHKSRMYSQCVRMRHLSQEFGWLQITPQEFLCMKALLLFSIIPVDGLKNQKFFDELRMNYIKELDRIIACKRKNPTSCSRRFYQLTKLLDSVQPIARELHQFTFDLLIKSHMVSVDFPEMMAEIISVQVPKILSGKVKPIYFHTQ
In short: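 Agonist-mode confirmation screen: human MDA-kb2 cells stably expressing luciferase under an MMTV promoter bearing AR and GR response elements, co-treated with 3.0uM nilutamide (final). Luminescence measured after 16hr compound incubation.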

[3] = qHTS assay to identify small molecule antagonists of the estrogen receptor beta (ER-beta) signaling pathway - cell viability counter screen (AID 1259382); further: nearly all actives have a fitted effect of over 55% in size; further: potency means the concentration at half of the fitted maximal effect
In short: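 Cytotoxicity counter screen multiplexed with the beta-lactamase antagonist assay: GripTite HEK293T ER-beta-bla cells were treated 16 hr with test chemicals in the presence of 1nM 17-beta-estradiol, and viability was measured by CellTiter-Glo.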

[4] = target: Estrogen receptor (Homo sapiens) (UniProt P03372); experiment: qHTS assay to identify small molecule agonists of the estrogen receptor alpha (ER-alpha) signaling pathway in the presence of an antagonist (AID 1259383; calls by dose curve; further: top concentration of the series differs between compounds; nearly all actives have a fitted effect of over 15% in size)
Estrogen receptor (Homo sapiens), sequence (P03372 whole entry, looked up): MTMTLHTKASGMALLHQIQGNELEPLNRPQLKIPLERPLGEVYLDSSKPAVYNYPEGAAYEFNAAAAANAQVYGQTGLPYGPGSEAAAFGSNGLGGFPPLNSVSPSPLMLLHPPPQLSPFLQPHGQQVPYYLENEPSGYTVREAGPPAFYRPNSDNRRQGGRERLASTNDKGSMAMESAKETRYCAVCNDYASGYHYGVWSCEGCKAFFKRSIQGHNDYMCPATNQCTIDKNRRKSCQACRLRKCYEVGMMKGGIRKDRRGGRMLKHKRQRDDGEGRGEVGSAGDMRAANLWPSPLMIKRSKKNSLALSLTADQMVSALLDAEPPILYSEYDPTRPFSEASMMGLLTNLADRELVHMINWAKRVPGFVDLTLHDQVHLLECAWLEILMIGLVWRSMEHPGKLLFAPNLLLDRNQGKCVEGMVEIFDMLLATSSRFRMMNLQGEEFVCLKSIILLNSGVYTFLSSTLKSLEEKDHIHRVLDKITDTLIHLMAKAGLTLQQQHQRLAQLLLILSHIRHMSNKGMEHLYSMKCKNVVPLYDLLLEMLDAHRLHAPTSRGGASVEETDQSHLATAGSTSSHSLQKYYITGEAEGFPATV
In short: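 Agonist-mode confirmation in the presence of the ER antagonist ICI-182,780 at 10.0nM final. Breast-derived VM7Luc4E2 reporter cells were exposed to compounds for 22hr, and ERE-driven luciferase was quantified by luminescence.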

[5] = qHTS assay to identify small molecule agonists or antagonists of the thyroid stimulating hormone receptor (TSHR) signaling pathway - wild type cell line counter screen (AID 1259384; calls by dose curve)
In short: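 Wild-type Hek293 cells, 800/well, 18 h at 37C, then compound with Ro20-1724 for 30 min RT. cAMP by HTRF (cAMP-d2/anti-cAMP cryptate), 1 h RT, fluorescence read. 15 concentrations, triplicates.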

[6] = target: Thyrotropin receptor (Homo sapiens) (UniProt P16473); experiment: qHTS assay to identify small molecule antagonists of the thyroid stimulating hormone receptor (TSHR) signaling pathway (AID 1259385; calls by dose curve; further: nearly all actives have a fitted effect of over 20% in size; further: potency means the concentration at half of the fitted maximal effect)
Thyrotropin receptor (Homo sapiens), sequence (P16473 whole entry, looked up): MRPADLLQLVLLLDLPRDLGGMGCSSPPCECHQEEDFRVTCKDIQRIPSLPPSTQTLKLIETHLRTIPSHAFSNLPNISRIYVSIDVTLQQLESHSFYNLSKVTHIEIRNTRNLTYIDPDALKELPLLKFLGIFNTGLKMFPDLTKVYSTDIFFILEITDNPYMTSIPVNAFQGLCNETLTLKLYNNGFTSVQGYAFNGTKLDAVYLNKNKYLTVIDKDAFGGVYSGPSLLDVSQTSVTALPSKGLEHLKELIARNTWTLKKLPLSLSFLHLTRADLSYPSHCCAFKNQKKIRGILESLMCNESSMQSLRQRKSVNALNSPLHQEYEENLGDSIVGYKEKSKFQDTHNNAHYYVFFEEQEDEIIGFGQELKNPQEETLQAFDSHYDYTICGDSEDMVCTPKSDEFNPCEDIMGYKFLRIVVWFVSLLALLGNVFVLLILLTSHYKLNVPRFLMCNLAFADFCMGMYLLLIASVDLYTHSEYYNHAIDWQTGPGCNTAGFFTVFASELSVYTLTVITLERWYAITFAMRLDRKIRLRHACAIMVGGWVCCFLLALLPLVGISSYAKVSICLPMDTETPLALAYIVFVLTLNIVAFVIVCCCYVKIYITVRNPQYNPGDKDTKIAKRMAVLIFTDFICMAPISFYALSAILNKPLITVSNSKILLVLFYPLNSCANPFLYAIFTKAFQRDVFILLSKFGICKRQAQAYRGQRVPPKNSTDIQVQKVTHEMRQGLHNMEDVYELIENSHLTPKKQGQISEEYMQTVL
In short: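 TSHR-HEK293 cells (800/well) plated 18 h, then compounds with Ro20-1724 and TSH at 1.5 ng/mL final, 30 min at room temperature. cAMP quantified by HTRF (cAMP-d2/anti-cAMP-cryptate, 1 h); 15 concentrations in triplicate.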

[7] = qHTS assay to identify small molecule agonists of the estrogen receptor alpha (ER-alpha) signaling pathway in the presence of an antagonist - cell viability counter screen (AID 1259386);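 further: cells exposed to compounds for 22 h at 37 °C before the viability read; nearly all actives have a fitted effect of over 30% in size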; further: potency means the concentration at half of the fitted maximal effect
In short: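 Cytotoxicity was measured in parallel with the ERE-luciferase agonist screen, in the same wells. The cells were VM7Luc4E2, which endogenously express ER-alpha, and treatment was with compounds plus 10.0nM ICI-182,780 for 22hr.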

[8] = target: Progesterone receptor (Homo sapiens) (UniProt P06401); experiment: qHTS assay to identify small molecule agonists of the progesterone receptor (PR) signaling pathway (AID 1346784; calls by dose curve; further: nearly all actives have a fitted effect of over 30% in size)
Progesterone receptor (Homo sapiens), sequence (P06401 whole entry, looked up): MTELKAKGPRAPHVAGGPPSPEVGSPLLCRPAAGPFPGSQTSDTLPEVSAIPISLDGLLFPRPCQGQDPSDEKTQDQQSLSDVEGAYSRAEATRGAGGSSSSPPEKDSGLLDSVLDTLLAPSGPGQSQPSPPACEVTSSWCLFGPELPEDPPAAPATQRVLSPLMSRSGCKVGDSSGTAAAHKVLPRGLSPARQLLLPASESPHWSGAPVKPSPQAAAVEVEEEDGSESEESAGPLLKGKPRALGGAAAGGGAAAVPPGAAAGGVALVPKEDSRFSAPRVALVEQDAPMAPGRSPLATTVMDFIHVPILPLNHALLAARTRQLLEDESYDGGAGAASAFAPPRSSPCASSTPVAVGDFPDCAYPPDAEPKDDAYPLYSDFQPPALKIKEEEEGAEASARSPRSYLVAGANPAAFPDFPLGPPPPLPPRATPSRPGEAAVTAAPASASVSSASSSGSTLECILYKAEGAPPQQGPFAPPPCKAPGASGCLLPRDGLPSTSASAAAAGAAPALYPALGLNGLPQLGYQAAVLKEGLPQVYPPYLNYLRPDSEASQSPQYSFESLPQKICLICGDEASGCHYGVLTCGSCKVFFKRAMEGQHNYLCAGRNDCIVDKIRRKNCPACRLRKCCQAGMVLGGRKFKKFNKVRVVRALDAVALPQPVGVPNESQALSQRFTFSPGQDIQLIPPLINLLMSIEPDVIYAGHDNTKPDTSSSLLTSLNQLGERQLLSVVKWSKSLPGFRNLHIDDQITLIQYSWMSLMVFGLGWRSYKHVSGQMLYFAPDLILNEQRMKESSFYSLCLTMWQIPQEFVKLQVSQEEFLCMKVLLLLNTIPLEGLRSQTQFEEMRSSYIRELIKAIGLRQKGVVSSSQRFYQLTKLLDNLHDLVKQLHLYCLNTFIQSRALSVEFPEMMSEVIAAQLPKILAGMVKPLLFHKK
In short: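 The screen uses PR-UAS-bla HEK 293T cells in charcoal-stripped serum (2%). Compounds are applied for 16 hr at 37C after a 6 hr pre-incubation, and reporter activity is detected with a FRET beta-lactamase substrate after 2 hr at room temperature.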

[9] = target: Progesterone receptor (Homo sapiens) (UniProt P06401); experiment: qHTS assay to identify small molecule antagonists of the progesterone receptor (PR) signaling pathway (AID 1346795; active means well fitted inhibition curve with a large enough effect in the signal ratio in the repeat runs, not every such curve was filed as active; the % refers to the signal ratio; further: potency means the concentration at half of the fitted maximal effect)
In short: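 After 6 hr plating at 37C in 2% stripped-serum medium, PR-UAS-bla HEK293T cells got compounds, then 1 nM R5020. Sixteen hours later, LiveBLAzer substrate was applied for 2 hr at room temperature and fluorescence was recorded.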

[10] = qHTS assay to identify small molecule antagonists of the progesterone receptor (PR) signaling pathway - cell viability counter screen (AID 1346798); further: series mostly up to about 92 µM; nearly all actives have a fitted effect of over 50% in size
In short: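 Viability was determined by ATP-based luminescence (CellTiter-Glo) in PR-UAS-bla HEK293T cells cultured in 2% charcoal-stripped serum and incubated 16 hr with compounds under R5020 stimulation.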

[11] = qHTS assay to identify small molecule agonists of the progesterone receptor (PR) signaling pathway - cell viability counter screen (AID 1346799; calls by dose curve; further: nearly all actives have a fitted effect of over 45% in size; further: potency means the concentration at half of the fitted maximal effect)
In short: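 Viability was scored by ATP luminescence (CellTiter-Glo, 30 min, room temperature) in the same wells used for the reporter readout, after 16 hr compound exposure of PR-UAS-bla HEK293T cells.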

[12] = qHTS assay to identify small molecule antagonists of the TGF-beta/Smad signaling pathway - cell viability counter screen (AID 1346824); further: nearly all actives have a fitted effect of over 50% in size
In short: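 SBE-bla HEK 293T cells, incubated overnight, then compound plus 0.25 ng/mL TGF-beta1 (stock added) for 5 hr at 37 C. Viability was read in the same wells by CellTiter-Glo luminescence after 30 min at room temperature.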

[13] = qHTS assay to identify small molecule agonists of the TGF-beta/Smad signaling pathway - cell viability counter screen (AID 1346829); further: top concentration of the series differs between compounds; nearly all actives have a fitted effect of over 45% in size
In short: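 CellTiter-Glo luminescence readout; SBE-bla HEK 293T cells, overnight plating, compound 5 hr at 37 C/5% CO2, then bla substrate 2 hr RT, then CellTiter-Glo 30 min RT.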

[14] = target: Thyrotropin-releasing hormone receptor (Homo sapiens) (UniProt P34981); experiment: qHTS assay to identify small molecule antagonists of the thyrotropin-releasing hormone receptor (TRHR) signaling pathway (AID 1346877; active means well fitted inhibition curve with a large enough effect in the repeat runs, not every such curve was filed as active; further: potency means the concentration at half of the fitted maximal effect)
Thyrotropin-releasing hormone receptor (Homo sapiens), sequence (P34981 whole entry, looked up): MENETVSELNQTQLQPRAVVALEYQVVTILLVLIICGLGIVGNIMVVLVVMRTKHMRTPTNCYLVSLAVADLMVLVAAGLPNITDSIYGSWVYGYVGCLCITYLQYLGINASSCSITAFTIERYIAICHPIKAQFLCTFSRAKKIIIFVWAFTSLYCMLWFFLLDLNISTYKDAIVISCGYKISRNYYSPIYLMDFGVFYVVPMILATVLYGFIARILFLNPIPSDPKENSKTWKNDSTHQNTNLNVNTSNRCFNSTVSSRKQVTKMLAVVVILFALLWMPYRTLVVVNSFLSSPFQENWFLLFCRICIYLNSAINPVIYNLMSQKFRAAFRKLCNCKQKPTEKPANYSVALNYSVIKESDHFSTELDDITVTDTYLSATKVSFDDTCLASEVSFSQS
In short: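 Antagonism is measured as suppression of the calcium response to 1 nM TRH in TRHR-HEK293 cells that have been dye-loaded for 2 h at 37 °C after overnight plating. Each compound is tested at 15 concentrations in triplicate.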

[15] = target: Thyrotropin-releasing hormone receptor (Homo sapiens) (UniProt P34981); experiment: qHTS assay to identify small molecule agonists of the thyrotropin-releasing hormone receptor (TRHR) signaling pathway (AID 1346891; calls by dose curve; further: potency means the concentration at half of the fitted maximal effect;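 on activation: HEK293 cells expressing TRHR with calcium dye readout; series mostly up to about 58 µM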)
In short: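 Kinetic fluorescence (3 min, 1 s intervals) reported intracellular calcium after compound transfer onto TRHR-Hek293 cells pre-loaded with dye for 2 h at 37 °C.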

[16] = Human pregnane X receptor (PXR) small molecule agonists, qHTS cell viability counter screen (AID 1346977); further: nearly all actives have a fitted effect of over 50% in size; further: potency means the concentration at half of the fitted maximal effect
In short: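 HepG2 cells stably carrying the PXR-Luc reporter are cultured with 5% charcoal-stripped FBS and treated with compounds for 24hr. CellTiter-Fluor is added at 23hr and fluorescence is read after 1hr.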

[17] = Caspase-3/7 induction in HepG2 cells by small molecules, qHTS assay (AID 1346978); further: nearly all actives have a fitted effect of over 15% in size
In short: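 Wild-type HepG2 cells, 2,000/well, settled 5 hr at 37 C and 5% CO2, then compound-treated for 17 hr; caspase-3/7 activity read by luminescent Caspase-Glo 3/7 after 30 min at room temperature.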

[18] = Caspase-3/7 induction in CHO-K1 cells by small molecules, qHTS cell viability counter screen (AID 1346979); further: nearly all actives have a fitted effect of over 35% in size; further: potency means the concentration at half of the fitted maximal effect
In short: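 Seeding: 1,500 CHO-K1 cells/well. Rest: 5hr, 37C. Treatment: compounds in DMSO, 16hr. Read: CellTiter-Fluor, 1hr, fluorescence.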

[19] = qHTS assay to identify small molecule agonists of the TGF-beta/Smad signaling pathway (AID 1346859; active means well fitted activation curve with a large enough effect in the signal ratio in the repeat runs, not every such curve was filed as active; the % refers to the signal ratio; further: series mostly up to about 77 µM)
In short: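 Dual-wavelength fluorescence (460/530 nm emission) quantified beta-lactamase expression under the Smad binding element in HEK 293T cells following 5 hr compound treatment at 37 C.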

Structure (SMILES)	Potency [1]	Potency [2]	Potency [3]	Potency [4]	Potency [5]	Potency [6]	Potency [7]	outcome [8]	Potency [9]	Potency [10]	Potency [11]	Potency [12]	Potency [13]	Potency [14]	Potency [15]	Potency [16]	Potency [17]	Potency [18]	outcome [19]
CCCCCCCCc1ccc(Nc2ccc(CCCCCCCC)cc2)cc1	inactive	inactive	inactive	inactive	inactive	inactive	inactive	inactive	inactive	inactive	inactive	inactive	inactive	inactive	inactive	inactive	inactive	inactive	
CCc1cccc(C)c1N(C(=O)C(=O)O)C(C)COC (configuration not stated)	inactive	inactive	inactive	inactive	inactive	inactive	inactive	inactive		inactive	inactive			inactive	inactive	inactive	inactive	inactive	inactive
O[Si](c1ccccc1)(c1ccccc1)c1ccccc1	48.6 µM (active)	inactive		inactive		inactive	inactive	inactive		inactive		inactive	inactive			inactive	inactive	30.6 µM (active)	inactive
O=C1OC2(c3ccccc31)c1ccc(O)c(Br)c1Oc1c2ccc(O)c1Br	inactive	inactive	inactive			48.6 µM (active)	30.6 µM (active)			inactive				1.2 µM (active)	3.89 µM (active)	inactive	inactive	27.3 µM (active)	
COCCC(=O)OC	inactive	inactive	inactive	inactive		inactive	inactive	inactive			inactive		inactive	inactive	inactive	inactive	inactive	inactive	inactive
CCCCCCCCCCCCN1CCCC1=O	48.6 µM (active)		54.5 µM (active)	inactive			inactive	inactive				inactive	inactive	inactive				61.1 µM (active)	inactive
CCCCCCCCCC[N+](C)(CCCCCCCCCC)CCC[Si](OC)(OC)OC				inactive	inactive	inactive	inactive	inactive			24.3 µM (active)			inactive				30.6 µM (active)	inactive
O=C(CCN1CCC(c2ccccc2)C1)c1ccc2c(c1)OCCO2 (configuration not stated)	inactive		inactive	inactive		inactive	inactive			inactive		inactive		inactive		23.7 µM (active)	inactive	26.6 µM (active)	
Nc1cc([N+](=O)[O-])cc(Cl)c1O	inactive		inactive	inactive				inactive		inactive	inactive		inactive	inactive			inactive		inactive
C=CCc1cc(S(=O)(=O)c2ccc(O)c(CC=C)c2)ccc1O		inactive		inactive	inactive	inactive	inactive	inactive	27.3 µM (active)			inactive					inactive		inactive
O=C1OC(O)C(C(Cl)Cl)=C1Cl (configuration not stated)	19.9 µM (active)		inactive	inactive		inactive	inactive				inactive	inactive	inactive	inactive	inactive		inactive	17.8 µM (active)	
CS(=O)(=O)c1ccc([C@@H](CC2CCCC2)C(=O)Nc2cnccn2)cc1Cl																	inactive	61.1 µM (active)	
